IL-1B inflam inh: blocks inflammasome-driven IL-1 beta release; THP-1 LPS/ATP IL-1B secretion, AlphaLISA, 16 h; hits give low values; activity change, % at 57.5 µM; 4.7% of 360,000 active; AID 743279; in the data active means activity change below about -50%; inconclusive means mostly about -30% to -49%; further: on the % scale 0 is the no-effect control and ±100 the full control effect
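THP-1 cells pretreated 1 hr with compounds (up to 57.5 uM final), then stimulated with LPS (250 ng/mL final) plus ATP (1.25 mM final); secreted IL-1B measured by AlphaLISA after 16 hr, decreased signal indicating inhibition.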
HepG2 viability: counter-screen for TGF-b inhibitors: cytotoxicity in HepG2 cells; HepG2 CAGA-GFP viability, ATP luminescence, 18 h; Potency, µM (top dose mostly 46.1 µM), for inactives: at the highest dose activity change, negative = cytotoxicity, usual class: cytotoxic; 0.76% of 410,000 active; AID 588856; further: potency means the concentration at half of the fitted maximal effect
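CellTiter-Glo luminescence gave cytotoxicity after 18 hours at 37 degrees C. The cells were HepG2 CAGA-GFP in 1% FBS DMEM, stimulated with 500 pg/mL TGF-beta after compound addition. %Activity was normalised to no-cell wells (complete cell-killing) and DMSO (no toxicity), and curves were fitted and classified.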
DT40 TDP1 CPT: DT40-hTDP1 cell growth loss with CPT. 12% of 420,000 active. Potency, µM (titrated, usually from 46.2 µM), for the others: at the highest dose activity change, negative = growth inhibition, actives largely listed as inhibitors. AID 686979. chicken DT40 Tdp1-/-;hTDP1 cells + 20 nM CPT, ATP luminescence, 48 h; further: potency means the concentration at half of the fitted maximal effect; on the % scale 0 is the no-effect control and ±100 the full control effect; nearly all actives have a fitted effect of over 55% in size
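Cell growth measured by CellTiter-Glo luminescence after a minimum 48 h, 37 C compound exposure with 20 nM CPT in Tdp1-knockout DT40 cells stably expressing hTDP1, seeded 400/well; qHTS titration format.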
TGFb inhibitor: inhibitors of TGF-b signaling; HepG2 CAGA-GFP TGF-b/SMAD3 reporter, GFP fluorescence, 18 h; TGF-beta stimulated, 500 pg/mL final; Potency, µM (series often up to 46.1 µM), without a hit: at the highest dose activity, negative = inhibition, hits mostly inhibitors; 1.2% of 410,000 active; AID 588855; further: potency means the concentration at half of the fitted maximal effect; on the % scale 0 is the no-effect control and ±100 the full control effect; nearly all actives have a fitted effect of over 65% in size
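GFP signal (ex488/em500-530) from TGF-beta-stimulated HEPG2 CAGA-GFP cells, 500 pg/mL final, 18 h at 37 degrees C in DMEM plus 1% FBS, normalized to unstimulated and DMSO-stimulated controls.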
TDP1 inh: TDP1 (human) enzyme inhibition; Q9NUW8; recombinant TDP1, AlphaScreen DNA substrate cleavage; Potency, µM (titrated, usually from 130 µM), without a hit: at the top dose activity change, negative = inhibition, actives largely listed as inhibitors; 0.28% of 350,000 active; AID 485290; further: potency means the concentration at half of the fitted maximal effect; on the % scale 0 is the no-effect control and ±100 the full control effect; nearly all actives have a fitted effect of over 40% in size
Target sequence (Q9NUW8 whole entry, looked up): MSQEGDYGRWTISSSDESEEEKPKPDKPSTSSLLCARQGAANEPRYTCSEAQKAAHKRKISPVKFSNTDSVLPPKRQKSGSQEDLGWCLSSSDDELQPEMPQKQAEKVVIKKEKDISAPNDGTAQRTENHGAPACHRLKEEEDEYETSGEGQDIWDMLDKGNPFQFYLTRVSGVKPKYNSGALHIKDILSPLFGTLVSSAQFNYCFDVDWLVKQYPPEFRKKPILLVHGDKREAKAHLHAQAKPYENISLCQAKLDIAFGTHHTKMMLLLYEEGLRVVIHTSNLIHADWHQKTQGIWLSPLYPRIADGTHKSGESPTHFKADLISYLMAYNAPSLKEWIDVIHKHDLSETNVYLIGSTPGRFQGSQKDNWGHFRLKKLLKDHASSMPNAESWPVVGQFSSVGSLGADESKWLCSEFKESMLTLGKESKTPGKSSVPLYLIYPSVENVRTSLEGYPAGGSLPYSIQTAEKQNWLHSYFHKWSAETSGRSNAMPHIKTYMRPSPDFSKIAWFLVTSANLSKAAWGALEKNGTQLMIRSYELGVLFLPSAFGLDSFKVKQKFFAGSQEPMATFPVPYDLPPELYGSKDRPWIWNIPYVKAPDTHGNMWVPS
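E. coli-derived human Tdp1, 1 nM final. Cpd preinc 15 min RT; substrate 15 nM final, 5 min RT; AS bead mix 10 ug/ml final, 10 min RT. Signal loss = tyrosine-FITC cleavage. No-enzyme wells = max signal.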
TDP1 cell noCPT: qHTS for Inhibitors of human tyrosyl-DNA phosphodiesterase 1 (TDP1): qHTS in cells in absence of CPT | DT40 Tdp1-/- hTDP1 cells, no CPT, ATP luminescence, 48 h | Potency, µM (series often up to 46.2 µM), without a hit: at the highest dose activity change, negative = growth inhibition, usual class: inhibitors | 15% of 420,000 active; further: potency means the concentration at half of the fitted maximal effect; on the % scale 0 is the no-effect control and ±100 the full control effect; nearly all actives have a fitted effect of over 55% in size
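Growth of hTDP1-complemented DT40 Tdp1-knockout cells is measured by ATP luminescence after at least 48 hr compound exposure at 37 °C, with DMSO substituting for the 20 nM CPT used in the parallel screen.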
* = called active by the depositor; i = inactive; ? = inconclusive; · = no result shown; [ ] = remark or other dose. A selection: hits, their analogues and other compounds. The true share with any hit is near 19%. Unless noted, the call rests on the fitted dose curve; in most records, active means well fitted curve in the direction sought with a large enough effect; inconclusive means small, poorly fitted or top-dose-only effect, or another doubt; inactive means no such curve, though single readings can be large; an effect the other way counts as inactive or inconclusive.

SMILES	IL-1B inflam inh	HepG2 viability	DT40 TDP1 CPT	TGFb inhibitor	TDP1 inh	TDP1 cell noCPT
Cc1c(C2CCN(CCc3ccccc3)CC2)noc1-c1ccc(Cl)cc1	·	·	12µM*	·	6%	9.2µM*
CSc1cccc(NC(=O)Cn2nnc(C(=O)NCCc3ccccc3)c2N)c1	·	-7%	-28%	-20%	-4%	-2%
COc1cc(NC(=O)COc2ccccc2C)ccc1NC(=O)c1ccco1	-8	-11%	-3%	-14%	1%	-3%
CC1CC(C)CN(S(=O)(=O)c2ccc(C(=O)OCC(=O)Nc3ccccc3)cc2)C1 (configuration not stated)	7	-2%	1%	-9%	·	-7%
O=C(c1cccc(Br)c1)c1cn(-c2ccccc2)nc1C(=O)c1ccccc1	-26	-27%	18µM*	-1%	0%	16µM*
O=C(O)c1ccc(N2C(=O)c3ccc(C(=O)c4cccc([N+](=O)[O-])c4)cc3C2=O)cc1	9	-5%	5%	-11%	-2%	-23%
COc1cccc(Oc2ccc(C(F)(F)F)cc2NC(=O)CN2C(=O)NC3(CCCC3)C2=O)c1	-30	13µM*	15µM*	18µM*	-5%	?
CCOC(=O)Cc1csc(N/N=C/c2ccc(Cl)cc2)n1	-18	-9%	8%	-3%	0%	-4%
Cc1cc(C)c(NC(=S)N2CCN(c3ccc([N+](=O)[O-])cn3)CC2)cc1C	-20	-4%	?	-4%	·	?
Cc1ccc(C(=O)Nc2ccc(-n3c(C)nc4ccccc4c3=O)cc2)cc1[N+](=O)[O-]	·	-23%	9.2µM*	5%	5%	7.3µM*
CC1(c2cccc(Br)c2)NC(=O)N(CC(=O)Nc2ccc3c(c2)OCO3)C1=O (configuration not stated)	-20	-16%	-16%	-11%	3%	-26%
CO[C@@H](CCO)C[C@H]1O[C@H](C(=O)OC(C)C)CC[C@@H]1C	·	·	·	·	4%	·
c1ccc(-c2[nH]ncc2-c2ccnc3ccccc23)nc1	·	·	·	·	14%	·
COc1ccc(C(=O)NCCc2cnc[nH]2)cc1OC	-30	11%	22%	0%	·	25%
COc1cc(-c2[nH]ncc2CN2CCc3sccc3C2)cc(OC)c1OC	42	-37%	15µM*	?	2%	10µM*
COc1ccc(Cl)cc1Cn1c(C)c(C(=O)NCc2cccc(C(F)(F)F)c2)sc1=O	-59*	0%	?	?	·	?
Cc1cccc(N=c2c([N+](=O)[O-])nn(-c3ccc(Cl)cc3)n2O)c1	22	-6%	4%	0%	12%	1%
CCOC(=O)c1sc2nc(SC)nc(-c3ccc(Cl)cc3)c2c1N	-3	-4%	21µM*	-9%	6%	15µM*
Cc1ccc(S(=O)(=O)N2CCCc3cc(NS(=O)(=O)c4ccc(F)cc4)ccc32)cc1	·	-34%	?	?	-1%	18µM*
COc1ccc(CNCc2ccc(OC)c3ccccc23)cc1	-76*	-20%	?	16%	·	?
Cc1cccc(NC(=O)C2CCN(S(=O)(=O)c3ccc4c(c3)OCCO4)CC2)n1	-4	36%	-13%	-12%	0%	-25%
COc1ccc(S(=O)(=O)N(C)CC(=O)NCc2ccco2)cc1OC	-17	-16%	-4%	-8%	·	-10%
O=C(CCl)N1CCN(S(=O)(=O)c2ccc3ccccc3c2)CC1	-99*	i	3.3µM*	?	15%	5.8µM*
Cc1cc(C)c2cc(C#N)c(N3CCCN(C(=O)c4cnccn4)CC3)nc2c1	-3	15%	-8%	-8%	·	18µM*
CCc1ccc(NC(=O)c2ccc(Cn3nc(N4CCN(c5ccccc5)CC4)ccc3=O)o2)cc1	·	-36%	?	?	3%	?
SMILES	IL-1B inflam inh	HepG2 viability	DT40 TDP1 CPT	TGFb inhibitor	TDP1 inh	TDP1 cell noCPT
COc1ccc2c(c1)c1c(c(=O)n(-c3cccc(Cl)c3)c(=O)n1C)n2C	·	1%	-5%	4%	0%	-8%
O=C(CN(c1cccc(Br)c1)S(=O)(=O)c1ccccc1)N/N=C/c1cc([N+](=O)[O-])ccc1O	118	-47%	?	?	·	?
COc1cc(N2N=C(c3ccccc3)CC2c2ccccc2)c(C=O)cc1C=O (configuration not stated)	8	5%	?	7%	·	18µM*
CCOC(=O)c1ccc(NC(=O)CCC(=O)N2CCSc3ccccc32)cc1	·	-36%	23µM*	?	3%	13µM*
COc1cc(CNCc2c[nH]c3ccccc23)cc(OC)c1	-84*	-32%	5.8µM*	-6%	1%	9.2µM*
CN1C(=O)c2ccc(NC(=O)c3ccc(N4CCCCC4)c([N+](=O)[O-])c3)cc2C1=O	29	0%	23µM*	-15%	3%	?
COc1ccc(-c2cn3nc(N4CCC(C(=O)Nc5cccc(Cl)c5)CC4)sc3n2)cc1	·	1%	-28%	-22%	-1%	?
CC(C)(C)CN1C(N)=NC[C@H]1Cc1ccc(O)cc1	12	-10%	?	-3%	-2%	?
C[C@H](CO)N1C[C@H](C)[C@@H](CN(C)C(=O)Nc2ccc(C(F)(F)F)cc2)Oc2ccc(NC(=O)Nc3ccc(C(F)(F)F)cc3)cc2C1=O	?	2%	?	?	0%	?
CC(C)Cc1ccc(CN2C(C(C)C)C(=O)N(Cc3cn(CCC4OCCO4)nn3)CCS2(=O)=O)cc1 (configuration not stated)	-56*	-20%	?	?	·	18µM*
COc1ccc(-c2csc(NC(=S)NC(=O)c3cccs3)n2)cc1OC	-16	-11%	15µM*	-18%	0%	12µM*

Assay outcomes as filed in PubChem BioAssay.
